Rows were chosen to be rich in hits. Some 10% of all compounds tested hit in one or more screens of this group.
Six1-Eya2 blk – blocks human Six1 binding to Eya2. actives 0.56% (n = 360,000). AID 651725. AlphaScreen GST-Six1/His-Eya2 binding, biochemical; active compounds read low. activity change, % (no concentration beside the values). Q15475+O00167; in the data active means activity change below about -65%; inconclusive means mostly about -30% to -63%; further: on the % scale 0 is the no-effect control and ±100 the full control effect
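Homogeneous AlphaScreen proximity assay pairing GST-Six1 with His-tagged Eya2 (added as 5X mix: 250 nM and 500 nM) in 50 mM Tris pH 8.0, 300 mM NaCl, 1 mM TCEP. Glutathione donor and nickel acceptor beads; 1 h, 37 °C, dark.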
JMJD2A Tudor inh – blocks the human JMJD2A Tudor domain; AlphaScreen JMJD2A-Tudor / H3K4me3 peptide binding; Potency, µM (top dose mostly 114 µM), without a hit: at the top dose activity change, negative = inhibition, hits mostly inhibitors; actives 4.4% (n = 390,000); O75164; further: potency means the concentration at half of the fitted maximal effect; on the % scale 0 is the no-effect control and ±100 the full control effect; nearly all actives have a fitted effect of over 50% in size
G9a block – blocks human histone lysine methyltransferase G9a | Q96KQ7 | G9a H3K9 monomethylation, AlphaScreen, 2 h | Potency, µM (highest dose often 102 µM), for the others: at the highest dose activity, negative = inhibition, actives largely listed as inhibitors | actives 8.8% (n = 350,000) | AID 504332; further: potency means the concentration at half of the fitted maximal effect; on the % scale 0 is the no-effect control and ±100 the full control effect; nearly all actives have a fitted effect of over 75% in size
Target sequence (Q96KQ7 913-1193 limits assumed): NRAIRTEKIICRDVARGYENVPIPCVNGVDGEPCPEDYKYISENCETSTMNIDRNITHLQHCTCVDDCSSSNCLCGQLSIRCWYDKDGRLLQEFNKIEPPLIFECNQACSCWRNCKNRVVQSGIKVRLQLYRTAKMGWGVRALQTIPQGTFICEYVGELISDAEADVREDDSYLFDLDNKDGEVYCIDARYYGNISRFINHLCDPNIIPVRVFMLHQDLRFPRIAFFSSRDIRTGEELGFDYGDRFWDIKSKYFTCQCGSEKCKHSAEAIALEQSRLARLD
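Enzyme 20 nM + cpd, 15 min RT; add b-H3K9 pep 500 nM / SAM 20 uM; 2 h RT; anti-H3K9me1 Ab 0.5 ug/mL + SA donor / anti-rabbit acceptor beads 20 ug/mL each, 10 min; AlphaScreen read.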
CtBP-E1A inh – blocks the CtBP interaction with E1A; actives 0.49% (n = 340,000); AlphaScreen GST-E1A/His-CtBP binding, 1536-well; active compounds read low; activity change, % (concentration not given with the values); in the data active means activity change below about -65%; inconclusive means mostly about -30% to -63%; further: on the % scale 0 is the no-effect control and ±100 the full control effect
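Protein mix (5X: 125 nM each GST-E1A, His-CtBP) was incubated with pinned compound 2 h at 37 deg C in dark, in 50 mM Tris pH 8.0 buffer with 300 mM NaCl. Glutathione donor and nickel acceptor beads followed; AlphaScreen signal read after 1 h.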
BAZ2B inh – BAZ2B (human) inhibition; Q9UIF8; AlphaScreen BAZ2B-H3K14Ac peptide displacement; Potency, µM (highest dose often 114 µM), inactives show top-dose activity change, negative = inhibition, most hits filed as inhibitors; actives 4.4% (n = 360,000); AID 504333; further: potency means the concentration at half of the fitted maximal effect; on the % scale 0 is the no-effect control and ±100 the full control effect; nearly all actives have a fitted effect of over 60% in size
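AlphaScreen displacement: compounds (up to 110uM) incubated 30 min at room temperature with a preformed 50 nM BAZ2B/50 nM biotinylated H3K14Ac peptide complex in PBS pH 7.4 with Tween-20. Donor and acceptor beads at 10 ug/mL final added, 20 min light-protected before reading.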
HP1b chromo inh – HP1-beta chromodomain-methylated histone interaction inhibition; P83916; AlphaScreen HP1-beta / biotin-H3K9me3 peptide binding; Potency, µM (titrated, usually from 114 µM), for the others: at the top dose activity change, negative = inhibition, usual class: inhibitors; actives 0.56% (n = 390,000); AID 540317; further: potency means the concentration at half of the fitted maximal effect; nearly all actives have a fitted effect of over 70% in size
Target sequence (P83916 whole entry, looked up): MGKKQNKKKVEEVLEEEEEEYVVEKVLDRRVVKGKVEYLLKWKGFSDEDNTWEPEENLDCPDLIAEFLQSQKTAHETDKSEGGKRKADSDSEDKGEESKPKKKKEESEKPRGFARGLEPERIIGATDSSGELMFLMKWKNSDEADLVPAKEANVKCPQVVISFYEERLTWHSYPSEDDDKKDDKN
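AlphaScreen: HP1-beta (50 nM) preformed 30 min with biotin-H3(1-18)K9me3 peptide (50 nM) in PBS pH 7.4, 0.01% Tween-20. Compound added for 30 min at RT, then streptavidin donor/nickel chelate acceptor beads (10 ug/mL) for 30 min.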
* = called active by the depositor; [ ] = another dose, or the depositor's remark. Unless noted, the call rests on the fitted dose curve; in most records, active means well fitted inhibition curve with a large enough effect; inconclusive means small, poorly fitted or top-dose-only effect; inactive means no such curve, though single readings can be large or run the other way.

`CC(C(=O)Nc1ccc(C(F)(F)F)cc1)N(C)CC(=O)N1CCN(Cc2ccccc2)CC1` (stereo not given) gave Six1-Eya2 blk 0, JMJD2A Tudor inh 0.89µM*, CtBP-E1A inh -3 and HP1b chromo inh 20µM*.
For CCN1CCN(c2ccc(S(=O)(=O)N3CCCCC3)cc2NC(=O)c2cccc(Cl)c2)CC1 the results were Six1-Eya2 blk -2, JMJD2A Tudor inh inconclusive, G9a block 32µM*, CtBP-E1A inh -10, BAZ2B inh inconclusive and HP1b chromo inh -15%.
For CCc1ccc(NC(=O)N2c3ccccc3Sc3ccccc32)cc1 the results were JMJD2A Tudor inh 3%, G9a block 5%[59 µM], BAZ2B inh 4% and HP1b chromo inh 30%.
For Cc1ccc(C)c(NC(=O)CCN2C(=O)c3ccccc3Sc3ncccc32)c1 the results were JMJD2A Tudor inh -5%, G9a block -13%[59 µM], BAZ2B inh -12% and HP1b chromo inh 11%.
`O=S(=O)(c1cccs1)N1CCN(c2nc(-c3cccs3)nc3ccccc23)CC1` gave JMJD2A Tudor inh -12% and HP1b chromo inh 51%.
Screening Fc1ccc(-c2nnc(CSc3nnc4ccccn34)o2)cc1 returned Six1-Eya2 blk 18, JMJD2A Tudor inh -5%, G9a block -8%[59 µM], CtBP-E1A inh 0, BAZ2B inh -2% and HP1b chromo inh 35%.
Screening Cc1ccc(C(=O)NCCn2ccc3ccccc32)cc1[N+](=O)[O-] returned Six1-Eya2 blk -3, JMJD2A Tudor inh 79µM*, G9a block -44%, CtBP-E1A inh 4 and HP1b chromo inh -15%.
`O=C(c1ccccc1)N1CCCCCC1` gave Six1-Eya2 blk 1, JMJD2A Tudor inh -6%, G9a block 28%, CtBP-E1A inh -5, BAZ2B inh 7% and HP1b chromo inh 28%.
`O=C(CN1CCSCC1)N/N=C/c1cccc(Cl)c1` gave Six1-Eya2 blk -3, JMJD2A Tudor inh inconclusive, G9a block 3.2µM*, BAZ2B inh 50µM* and HP1b chromo inh 60%.
For COc1ccccc1OCCSc1nc2ccccc2n1CCC(=O)O the results were Six1-Eya2 blk 1, JMJD2A Tudor inh -12%, CtBP-E1A inh 2, BAZ2B inh -2% and HP1b chromo inh 19%.
For O=C1NC(=S)S/C1=C\c1ccc(SCc2ccccc2)o1 the results were Six1-Eya2 blk -24, JMJD2A Tudor inh 25µM*, G9a block inconclusive, CtBP-E1A inh -17, BAZ2B inh 50µM* and HP1b chromo inh inconclusive.
`COCCCNC(=S)N/N=C/c1ccc(OC)cc1` gave Six1-Eya2 blk -1, JMJD2A Tudor inh -10%, CtBP-E1A inh 6, BAZ2B inh -3% and HP1b chromo inh 21%.
Screening CC(=O)Nc1ccc(C(=O)Nc2nc(-c3ccccn3)cs2)cc1 returned Six1-Eya2 blk -81*, JMJD2A Tudor inh 56µM*, G9a block inconclusive, CtBP-E1A inh -91*, BAZ2B inh 5.6µM* and HP1b chromo inh 28%.
For O=C(NCCc1ccc(Cl)cc1)c1cnc2n(c1=O)CCS2 the results were Six1-Eya2 blk 2, JMJD2A Tudor inh -21%, G9a block 45µM*, CtBP-E1A inh 2, BAZ2B inh 11% and HP1b chromo inh 23%.
For COc1ccc(C2C(C(=O)/C=C/c3ccco3)=C(O)C(=O)N2CCN2CCOCC2)cc1OC (stereo not given) the results were Six1-Eya2 blk -15, JMJD2A Tudor inh -19%, G9a block 50µM*, CtBP-E1A inh 1 and HP1b chromo inh 21%.
O=C(COc1ccccc1)N1N=C(c2cccnc2)CC1(O)C(F)(F)F (stereo not given) was read as Six1-Eya2 blk -1, JMJD2A Tudor inh -11%, G9a block 50µM*, CtBP-E1A inh 0, BAZ2B inh -17% and HP1b chromo inh 23%.
Screening CC(C)(C)OC(=O)N1CCC(c2c(C(=O)N3CCN(c4ccccc4F)CC3)cnn2-c2ccccc2Cl)CC1 returned JMJD2A Tudor inh -27%, G9a block inconclusive, BAZ2B inh -11%[57.1 µM] and HP1b chromo inh 30%.
`Cc1ccc(S(=O)(=O)c2c(C)nn(-c3ccccc3)c2OC(=O)c2ccco2)cc1` gave Six1-Eya2 blk 6, JMJD2A Tudor inh 79µM*, G9a block inconclusive, CtBP-E1A inh 8, BAZ2B inh -37% and HP1b chromo inh 9%.
`Cc1ccccc1-c1cnc2c(c1)C(=O)N([C@H](C)CO)C[C@@H](C)[C@H](CN(C)C(=O)c1ccncc1)O2` gave Six1-Eya2 blk -2 and CtBP-E1A inh 6.
`COc1ccc(OC)c(NC(=S)NC(=O)c2ccc(Br)o2)c1` gave Six1-Eya2 blk 7, JMJD2A Tudor inh -13%, CtBP-E1A inh -7, BAZ2B inh 0% and HP1b chromo inh 35%.
`N#CCN1C(=O)C2CCCN2c2ccc(S(=O)(=O)N3CCOCC3)cc21` (stereo not given) gave Six1-Eya2 blk -4, JMJD2A Tudor inh -10%, G9a block 20µM*, CtBP-E1A inh 5, BAZ2B inh -27% and HP1b chromo inh 32%.
`C/C(=N\NC(=O)c1ccc(O)cc1)c1ccc2c(c1)Nc1ccccc1S2` gave Six1-Eya2 blk -9, JMJD2A Tudor inh 79µM*, G9a block 16µM*, CtBP-E1A inh -17, BAZ2B inh 50µM* and HP1b chromo inh -22%.
For CC1C(=O)N2CCCc3cc(S(=O)(=O)N4CCC(C(N)=O)CC4)cc1c32 (stereo not given) the results were Six1-Eya2 blk 4, JMJD2A Tudor inh -13%, G9a block 13µM*, CtBP-E1A inh -25, BAZ2B inh inconclusive and HP1b chromo inh 61%.
For COc1ccc(OCc2ccc(-c3nc(C#N)c(N4CCC(C(N)=O)CC4)o3)o2)cc1 the results were JMJD2A Tudor inh inconclusive, G9a block -7%[59 µM], BAZ2B inh inconclusive and HP1b chromo inh 14%.
For CC(=O)n1nc(-c2ccccc2)nc1NCc1ccc(N(C)C)cc1 the results were Six1-Eya2 blk -4, JMJD2A Tudor inh 35µM*, G9a block -128%[59 µM], CtBP-E1A inh -10, BAZ2B inh 25µM* and HP1b chromo inh inconclusive.
Screening Cc1ccc(C)c(N2CCN(C(c3ccncc3)c3nnnn3Cc3ccccc3)CC2)c1 (stereo not given) returned Six1-Eya2 blk -2, JMJD2A Tudor inh 79µM*, G9a block 3.2µM*, CtBP-E1A inh 0, BAZ2B inh inconclusive and HP1b chromo inh 4%.
